From PubChem BioAssay AID449762 (Southern Research Specialized Biocontainment Screening …, 2010)
In all, about 330,000 compounds went through this assay and about 1,900 (0.58%) were called active. About 4% were inconclusive and are not listed. A selection follows. Results with a measured potency or affinity are listed apart. A number with no mark means an inactive call. Rule as the data show it: inconclusive = inhibition above about 70% without an active follow-up result; inactive = below that.

Assay: M. tuberculosis growth inhibition, HTS (AID 449762);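 also: bacterial growth assessed after seven days of incubation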
Conditions: M. tuberculosis H37Rv growth inhibition, 7H9 media; at 25 µM; stronger effect = higher value

Q: With `COc1ccc(NC(=O)c2ccc(CNc3c(NC4CCCCC4)c(=O)c3=O)cc2)c(OC)c1` as the compound, how does the inhibition read?
A: -5.88%

Q: Which inhibition does the source give for `CCOc1ccccc1NC(=O)c1ccccc1N(C)S(C)(=O)=O` here?
A: -4.2%

Q: With `COc1ccc(C2C(C#N)=C(N)N(Nc3ccccc3)C3=C2C(=O)CC(C)(C)C3)cc1C` (stereo unspecified) as the compound, how does the inhibition read?
A: -5.96%

Q: For `COc1ccc(C2C(C#N)=C(N)N(N(C)C)C3=C2C(=O)CC(C)(C)C3)cc1OC` (stereo unspecified), which inhibition is on record?
A: 7.78%

Q: For `CSc1ccccc1OCc1cc(C(=O)NC(C)CCn2cccn2)no1` (stereo unspecified), which inhibition is on record?
A: -15.6%

Q: For `Cc1cc(C)n(C(=O)c2ccc([N+](=O)[O-])cc2N)n1`, which inhibition is on record?
A: -4%

Q: Which inhibition does the source give for `Cc1cc(C)n(C(=O)c2ccc([N+](=O)[O-])cc2Cl)n1` here?
A: 5.54%

Q: Which inhibition does the source give for `Cc1nc([N+](=O)[O-])cn1CC(=O)c1ccc(Br)cc1` here?
A: 4.4%

Q: With `CC(C)C(=O)c1cn(CC(=O)NCc2ccc3c(c2)OCO3)c2ccccc12` as the compound, how does the inhibition read?
A: -5.3%

Q: For `CC(=O)n1nc(-c2ccccc2)nc1NCc1ccc(N(C)C)cc1`, which inhibition is on record?
A: 0.39%

Q: With `CS(=O)(=O)n1nc(-c2cccnc2)nc1NCc1ccccc1` as the compound, how does the inhibition read?
A: 0.47%

Q: For `CCN(CC)CC(=O)NCC1(c2ccccc2)CCCC1`, which inhibition is on record?
A: -3.12%

Q: Which inhibition does the source give for `O=C(O)C1C2C=CC(C2)C1C(=O)Nc1ccc(C(=O)N2CCCCC2)cc1` (stereo unspecified) here?
A: 1.87%

Q: Which inhibition does the source give for `CCOC(=O)C(=O)N=Nc1c(O)n(C)c2ccccc12` here?
A: 1.87%

Q: Which inhibition does the source give for `Cc1cc(C)n2[nH]c(=O)c(N=Nc3ccccc3)c2n1` here?
A: 4.19%

Q: With `COc1cccc(N=Nc2c(=O)[nH]n3c(C)cc(C)nc23)c1` as the compound, how does the inhibition read?
A: 0.98%

Q: With `Cc1c(C(=O)N2CCN(C(=O)c3ccccc3)CC2)oc2ccc(F)cc12` as the compound, how does the inhibition read?
A: -0.86%

Q: Which inhibition does the source give for `COc1ccc(/C=C/C(=O)c2oc3ccc(F)cc3c2C)cc1` here?
A: 10.9%

Q: Which inhibition does the source give for `CC(=O)c1ccc(OCC(=O)Nc2cccc(S(=O)(=O)N3CCCC3)c2)cc1` here?
A: -6.55%

Q: With `O=C(COC(=O)c1cccs1)NCc1ccco1` as the compound, how does the inhibition read?
A: -0.65%

Q: For `COc1cc(NC(=O)c2cccs2)c(C(=O)OCC(=O)NCc2ccccc2)cc1OC`, which inhibition is on record?
A: -0.2%

Q: For `COc1cccc(CN(C)C(=O)c2ccc3c(=O)n4c(nc3c2)CCC4)c1OC`, which inhibition is on record?
A: 1.09%

Q: With `COc1ccc(COC(=O)c2ccc3c(=O)n4c(nc3c2)CCC4)cc1F` as the compound, how does the inhibition read?
A: 3.8%

Q: With `C[C@H](NC(=O)C1CCN(S(=O)(=O)c2ccccc2)CC1)C(=O)NCc1ccc(Cl)cc1Cl` as the compound, how does the inhibition read?
A: -1.33%

Q: Which inhibition does the source give for `O/C(=C\Sc1nnc(Cc2ccccc2)o1)c1ccc(Br)cc1` here?
A: 8.01%

Q: Which inhibition does the source give for `O/C(=C\Sc1nnc(Cc2ccccc2)o1)c1ccc(F)cc1` here?
A: 7.63%
